High-throughput results deposited in PubChem by National Center for Advancing Translational Sciences (NCATS).
The list is not random: actives were taken first. Their share in the collection is about 2.4%.
ClpP mod: qHTS Assay for Activators of ClpP. purified B. subtilis ClpP, FRET peptide cleavage, 20 min. Potency, µM (titrated, usually from 57.5 µM), inactives show at the highest dose activity change, negative = active. 340,000 compounds, 1.9% hits. ATP-dependent Clp protease proteolytic subunit (Bacillus subtilis (strain 168)), P80244; active = well fitted falling curve with a large enough effect; inconclusive = small, poorly fitted or top-dose-only effect; inactive = no such curve, though single readings can be large or run the other way; also: the source files actives as falling curves though it sought activators and does not explain the sign; nearly all actives have a fitted effect of over 65% in size
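FRET quenching reversal measured ClpP activation: 10 microg/mL B. subtilis ClpP at pH 8 with the FRET-FV decapeptide, read at 430 nm after 320 nm excitation. The 20-min minus 0-min signal was scaled between DMSO/no-enzyme wells and ADEP (5.8 microM final).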
PTAP TSG101 blk: qHTS Assay for Iinhibitors of HIV-1 Budding by Blocking the Interaction of PTAP/TSG101 | Tumor susceptibility gene 101 protein (Homo sapiens), Q99816 | Fluorescence polarization, FITC-PTAP peptide / Tsg101 binding | Potency, µM (series often up to 115 µM), without a hit: at the top dose activity change, negative = inhibition, usual class: inhibitors | 340,000 tested, under 10 active | AID 493005, 2010; active = well fitted inhibition curve with a large enough effect in the main read-out, with a control signal flat, not every such curve was filed as active; inconclusive = small, poorly fitted or top-dose-only effect, or effect the other way, or a change in a side signal; inactive = no such curve, though single readings can be large or run the other way; also: % of control where 0% means no effect
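FP read-out: FITC-PTAP peptide, 50 nM final, binding Tsg101 binding domain, 10 uM final; 20 min, r.t.; 10 mM HEPES pH 7.5, 0.15 M NaCl, 0.01% Tween 20, 3 mM EDTA, 0.1 mM TCEP.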
TDP1 inh: qHTS Assay for Inhibitors of Tyrosyl-DNA Phosphodiesterase (TDP1). Tyrosyl-DNA phosphodiesterase 1 (Homo sapiens), Q9NUW8. recombinant TDP1, AlphaScreen DNA substrate cleavage. Potency, µM (top dose mostly 130 µM), for the others: at the highest dose activity change, negative = inhibition, most hits filed as inhibitors. 350,000 compounds, 0.28% hits; active = well fitted curve in the direction sought with a large enough effect; inconclusive = small, poorly fitted or top-dose-only effect, or another doubt; inactive = no such curve, though single readings can be large; an effect the other way counts as inactive or inconclusive; also: % is scaled to controls: 0 for no effect and ±100 for the full control effect; nearly all actives have a fitted effect of over 40% in size
Target sequence (Q9NUW8 whole entry, looked up): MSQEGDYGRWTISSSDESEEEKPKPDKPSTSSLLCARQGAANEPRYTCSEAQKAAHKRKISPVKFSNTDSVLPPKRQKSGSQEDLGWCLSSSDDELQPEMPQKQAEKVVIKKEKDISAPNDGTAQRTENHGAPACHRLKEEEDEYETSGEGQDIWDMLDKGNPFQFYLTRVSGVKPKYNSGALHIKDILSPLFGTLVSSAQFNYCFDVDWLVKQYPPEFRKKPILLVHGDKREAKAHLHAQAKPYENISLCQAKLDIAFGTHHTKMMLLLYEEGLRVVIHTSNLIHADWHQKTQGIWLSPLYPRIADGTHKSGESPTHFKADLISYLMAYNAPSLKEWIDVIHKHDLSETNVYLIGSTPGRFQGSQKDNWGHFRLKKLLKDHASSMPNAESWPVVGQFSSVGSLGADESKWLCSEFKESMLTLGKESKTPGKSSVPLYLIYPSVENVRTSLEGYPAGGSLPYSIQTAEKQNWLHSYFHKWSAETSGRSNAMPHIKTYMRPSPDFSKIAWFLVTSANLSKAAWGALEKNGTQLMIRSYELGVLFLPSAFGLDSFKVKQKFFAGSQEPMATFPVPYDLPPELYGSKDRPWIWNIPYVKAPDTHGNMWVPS
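Recombinant human Tdp1 (E. coli-expressed, 1 nM final) preincubated with compounds 15 min at room temperature, then 5'-biotin/3'-phosphotyrosine-FITC DNA substrate (15 nM final) added for 5 min. AlphaScreen beads (10 ug/ml final) added 10 min; cleavage lowers signal.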
Rango complex inh: qHTS Assay for Inhibitors of Rango (Ran-regulated importin-beta cargo) - Importin beta complex formation; Importin subunit beta-1 (Homo sapiens), Q14974; Potency, µM (titrated, usually from 92.2 µM), for inactives: at the highest dose inhibition of complex formation; Rango CFP/YFP FRET sensor + importin beta, 45 min; 340,000 compounds, 0.031% hits;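 also: 0% = DMSO wells and 100% = buffer wells lacking importin beta; nearly all actives have a fitted effect of over 15% in size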
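FRET biosensor (snurportin 1 IBB flanked by EYFP and cerulean), 50 nM, with compound 5 min, then 0.125 microM importin beta in PBS, 1 mM DTT, 0.02% Tween-20, 0.1% BSA. CFP/YFP ratio read after 45 min at room temperature; pre-read flags interference.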
Rango release inh: qHTS Assay for Inhibitors of RanGTP induced Rango (Ran-regulated importin-beta cargo) - Importin beta complex dissociation. Potency, µM (highest dose often 46.1 µM), inactives show at the highest dose activity change, negative = inhibition. 340,000 compounds, 0.071% hits. Biochemical FRET Rango-importin beta, RanGTP-induced dissociation. AID 540253, 2011. Snurportin-1 (Homo sapiens) + GTP-binding nuclear protein Ran (Homo sapiens) + Importin …; also: % of control where 0% means no effect; nearly all actives have a fitted effect of over 45% in size
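Recombinant Rango FRET biosensor (EYFP–snurportin 1 IBB–cerulean CFP10) at 0.1 uM premixed with 0.25 uM importin beta in PBS, 1 mM DTT, 0.02% Tween-20, 0.1% BSA. Compound added 5 min; RanGTP-RCC1 (0.6 uM Ran, 2 mM GTP, 0.2 uM RCC1) then triggers release, read at 45 min.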
12-LOX inh: Primary qHTS assay for inhibitors of human arachidonate 12S-lipoxygenase (ALOX12): Round 2 | purified 12hLO, xylenol orange hydroperoxide absorbance | Potency, µM (series often up to 108 µM), inactives show at the highest dose activity change, negative = inhibition, hits mostly inhibitors | 580,000 compounds, 1.1% hits | AID 1671190, 2021; active = well fitted curve in the direction sought with a large enough effect; inconclusive = small, poorly fitted or top-dose-only effect, or another doubt; inactive = no such curve, though single readings can be large; an effect the other way counts as inactive or inconclusive; also: % is scaled to controls: 0 for no effect and ±100 for the full control effect
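Purified human 12hLO (150 nM final) in 25 mM Hepes, 0.01% Triton X-100, pH 7.0 was preincubated 15 min at room temperature with compound. Then 40 uM arachidonic acid was added, 30 min. Hydroperoxide was read by Fe-XO absorbance ratio 573/405 nm.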
* hit, by the source's call; ? = inconclusive; . = no result given; [ ] = remark or other dose. Unless noted, calls follow the shape of the full dose curve. Potency is read from the fitted curve at half-maximal effect.

SMILES | ClpP mod | PTAP TSG101 blk | TDP1 inh | Rango complex inh | Rango release inh | 12-LOX inh
O=C(O)CSc1cc(NS(=O)(=O)c2ccc(Cl)cc2)c2ccccc2c1O | . | -7% | . | -1% | -9% | 2.8µM*
Cc1ccccc1Oc1ncnc2oc(-c3ccccc3)cc12 | 32µM* | -2% | -4% | ? | -15% | 0%
COCCN(Cc1cc2cc(C)ccc2[nH]c1=O)C(=O)c1ccc(OC)c(OC)c1 | . | . | . | . | . | 5%
COc1ccc(NC(=O)c2cc(-c3ccc(OC)c(OC)c3)on2)cc1OC | 22µM* | . | 2% | -3% | -2% | 3%
Cn1c(=O)c(Cc2ccccc2)c(O)c2ccccc21 | 25µM* | -4% | 1% | 3% | -5% | 9%
CSC1=NC(NCCCO)c2c(sc3c2CC(C)(C)OC3)N1 (stereo not drawn) | 11µM* | 0% | 6% | -4% | 25% | -4%
CCC(=O)Nc1cccc(NC(=S)NC(=O)c2ccc(C)cc2)c1 | -2% | -4% | 4% | -1% | -11% | -20%
Cc1c(C(=O)O)c(O)cc2c1C(=O)c1c(O)c([C@@H]3O[C@H](CO)[C@@H](O)[C@H](O)[C@H]3O)c(O)c(O)c1C2=O | 7% | ? | 3% | ? | -13% | -8%
Cc1ccc(-n2nc3c(c2NC(=O)CC(C)C)CS(=O)C3)cc1 (stereo not drawn) | 2% | -9% | . | 0% | -6% | 40µM*
COc1ccccc1N1CCN(C(=O)CN2c3ccccc3S(=O)(=O)c3ccccc32)CC1 | . | . | . | . | . | -22%
Cc1ccc(S(=O)(=O)N2CCCCC2)cc1C(=O)OCc1nc2ccccc2nc1C | . | . | . | . | . | 4%
O=[N+]([O-])c1ccc(NN=Cc2cccc3ccccc23)cc1 | . | -6% | . | ? | ? | -29%
Cc1ccccc1CC(=O)Nc1cc(C(C)(C)C)on1 | . | -3% | . | 0% | -12% | 5µM*
CCCCCC(=O)N/N=C/c1ccc([N+](=O)[O-])o1 | -5% | -6% | 9% | -4% | -8% | ?
COc1ccc(CNC(=O)CCSc2nc(-c3ccc4c(c3)OCO4)cc(C(F)(F)F)n2)cc1 | 7.9µM* | -6% | 3% | 0% | -16% | 8%
O=S(=O)(Cc1ccccc1)NCCNS(=O)(=O)Cc1ccccc1 | . | . | . | . | . | 20%
COc1ccc(CCC(=O)N2CCC3(CC2)CCC(O)(CN(C)C)CC3)cc1 | . | . | . | . | . | 29%
CN1CCCC1c1nc(C2CN(C(=O)CCc3nc4ccccc4[nH]3)C2)no1 (stereo not drawn) | . | . | . | . | . | 13%
COc1ccc2c(c1)c(=O)oc1cc(OCC(=O)NC3CC3)ccc12 | ? | -8% | . | ? | 0% | 0%
CN(C)[S+](=O)([O-])c1ccc2c(c1)OCCN(Cc1ccncc1)C2 | . | . | . | . | . | -3%[176 µM]
CC(C)NC(=O)CNC(=O)C(=O)Nc1ccc2cc[nH]c2c1 | . | . | . | . | . | -11%
CC/C(=N\NC(=S)Nc1ccc(OC)cc1)c1ccc(OC(F)F)cc1 | 0% | -1% | 3% | -1% | -28% | 35µM*
O=C(Cn1cccc1-c1nc(-c2ccc(F)cc2)no1)NCCc1ccccc1 | . | . | . | . | . | 5%
COc1ccccc1-c1coc2c(CN3CCN(C)CC3)c(O)ccc2c1=O | 7.9µM* | -1% | 1% | -1% | -1% | ?
CCc1cc(=O)oc2cc(C)cc(OCC(=O)NCCCN(C)C)c12 | . | . | . | . | . | 12%
SMILES | ClpP mod | PTAP TSG101 blk | TDP1 inh | Rango complex inh | Rango release inh | 12-LOX inh
Cc1nn(CC(=O)Nc2ccc3c(c2)nc(CCNC(=O)C2CCCC2)n3C)c(=O)c2ccccc12 | . | . | . | . | . | -15%
CCCCC1Cc2[nH]c(=S)[nH]c(=O)c2C(c2ccc(C(C)C)cc2)O1 (stereo not drawn) | 0% | . | . | . | . | 40µM*
CC(C)(C)N(NC(=O)Nc1ccccc1)C(=O)c1ccccc1 | 0% | -1% | 6% | 0% | -17% | -12%
CCCc1c(C)c2ccc(OCC(C)=O)cc2oc1=O | 3.2µM* | -11% | 2% | 0% | 4% | 27%
Cc1ccc2[nH]c3c(=O)n(CCc4cnc[nH]4)cnc3c2c1 | 16µM* | -2% | 2% | 1% | 10% | 0%
CCN1CCN(C(=O)c2cnc(N3CCOCC3)c3ccccc23)CC1 | . | . | . | . | . | -1%
Cc1cc2nc3n(c(=O)c2n1CC(=O)Nc1ccc(Cl)cc1F)CCCCC3 | . | . | . | . | . | -18%
CCn1c2ccccc2c2cc(/C=N/NC(=O)c3ccccc3C)ccc21 | 13µM* | -1% | 3% | 1% | -18% | -7%
O=c1c2c(nc3c(-c4ccccc4)c[nH]n13)CCC2 | 25µM* | -8% | 5% | 3% | -3% | 3%
O=C(Nc1nnc(C23CC4CC(CC(C4)C2)C3)s1)c1ccc(N2C(=O)CCC2=O)cc1 | -2% | -5% | 45µM* | -2% | -5% | 22%
O=C(C=C1SCCS1)/C=C/c1ccco1 | -2% | -3% | . | ? | -30% | ?
